The values that follow come from PubChem BioAssay (EPA / NIEHS).

Inconclusive results are not listed. The source made the active and inactive calls. The calls were made as follows: active = hit-call score of the fitted dose curve at least 0.9, where 1 is the maximum; inconclusive = response in the unintended direction; inactive = score below 0.9.

The target in assay [1] is Tyrosine-protein phosphatase non-receptor type 13 (Homo sapiens) (UniProt Q12923). The assay is described as follows: NVS_ENZ_hPTPN13: NovaScreen (NVS) Enzymatic Assay for human Protein Tyrosine Phosphatase Non-receptor Type 13 (PTPN13) (AID 2283205). The essentials:
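Screened first at a single 25 uM in duplicate; compounds passing the threshold (e.g. 30% inhibition) were rerun in concentration series, top 50 uM. Recombinant enzyme, fluorescent substrate, mobility-shift separation, 0.5 h read. Data fitted as inhibition relative to DMSO.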

Assay [2] has as its target human Protein Tyrosine Phosphatase Non-receptor Type 6 (PTPN6), PTPN6 (gene 5777) (UniProt P29350). The assay is described as follows: NVS_ENZ_hPTPN6: NovaScreen (NVS) Enzymatic Assay for human Protein Tyrosine Phosphatase Non-receptor Type 6 (PTPN6) (AID 2283210). A digest of the protocol:
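Recombinant human PTPN6 from SF9 cells, enzyme activity followed by fluorescence after mobility-shift separation of substrate and product at 1.33 h. Chemicals first tested at a single 25 uM in duplicate, then confirmed across concentration series; loss of signal relative to DMSO.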

The target in assay [3] is human Protein Tyrosine Phosphatase Non-receptor Type 2 (PTPN2), PTPN2 (gene 5771) (UniProt P17706). The assay is described as follows: NVS_ENZ_hPTPN2: NovaScreen (NVS) Enzymatic Assay for human Protein Tyrosine Phosphatase Non-receptor Type 2 (PTPN2) (AID 2283207). On the procedure: NVS_ENZ_hPTPN2 is a biochemical, single-readout assay that uses extracted gene-proteins in a cell-free assay. Measurements were taken 1 hour after chemical dosing in a 384-well plate.NVS_ENZ_hPTPN2 is one of one assay component(s) measured or calculated from the NVS_ENZ_hPTPN2 assay. It is designed to make measurements of enzyme activity, a form of enzyme reporter, as detected with fluorescence intensity signals by Fluorescence and electrophoretic mobility shift technology.Data from the assay component NVS_ENZ_hPTPN2 was analyzed into 1 assay endpoint. This assay endpoint, NVS_ENZ_hPTPN2, was analyzed in the positive analysis fitting direction relative to DMSO as the negative control and baseline of activity. Using a type of enzyme reporter, loss-of-signal activity can be used to understand changes in the enzymatic activity as they relate to the gene PTPN2. Furthermore, this assay endpoint can be referred to as a primary readout, because this assay has produced multiple assay endpoints where this one serves a enzymatic activity function. To generalize the intended target to other relatable targets, this assay endpoint is annotated to the phosphatase intended target family, where the subfamily is non-receptor tyrosine phosphatase.
Chain of human Protein Tyrosine Phosphatase Non-receptor Type 2 (PTPN2), PTPN2 (gene 5771) (P17706 whole entry, looked up): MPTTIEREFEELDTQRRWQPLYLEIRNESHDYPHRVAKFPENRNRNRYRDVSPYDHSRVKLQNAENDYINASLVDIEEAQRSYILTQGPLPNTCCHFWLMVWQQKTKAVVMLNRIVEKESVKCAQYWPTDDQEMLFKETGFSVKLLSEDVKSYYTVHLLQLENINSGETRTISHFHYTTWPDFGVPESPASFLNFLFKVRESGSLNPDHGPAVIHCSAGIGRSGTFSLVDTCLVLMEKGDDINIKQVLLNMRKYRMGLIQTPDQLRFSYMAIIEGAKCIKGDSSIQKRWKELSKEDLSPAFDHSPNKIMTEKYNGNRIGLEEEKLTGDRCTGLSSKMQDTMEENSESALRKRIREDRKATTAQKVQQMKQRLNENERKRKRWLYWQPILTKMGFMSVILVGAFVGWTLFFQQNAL
Binding assays used specific radioligands (tritiated, iodinated) with non-radioactive competitive displacement ligands in agonist or antagonist protocols (as indicated) and various reference compounds and inhibitors to titrate specific binding to receptors and transporters. Most enzyme assays (CYPs, kinases, phosphatases, proteases, HDACs) used recombinant protein and specific substrates (fluorescence mostly, some colorimetric and radioactive) and inhibitors, followed by a biochemical separation of substrate and product. All assays for the biochemical HTS were initially run in duplicate at a single concentration (10 uM for CYP450 assays and 25 uM for all others). […] Each assay was run with positive and negative controls, and concurrent controls on every plate. The follow-up (secondary) screen tested active chemical-pairs in concentration series, as well as a few additional assays not tested in the primary screen, some selected negative inactives, and several cases re-run in the concentration series for confirmatory purposes.

Assay [4] concerns the target human Protein Tyrosine Phosphatase Receptor Type M (PTPRM), PTPRM (gene 5797) (UniProt P28827). The assay is described as follows: NVS_ENZ_hPTPRM: NovaScreen (NVS) Enzymatic Assay for human Protein Tyrosine Phosphatase Receptor Type M (PTPRM) (AID 2283215). A digest of the protocol: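 Read-out is fluorescence after electrophoretic separation of substrate and product, taken 1.33 h post-dosing with recombinant enzyme. Compounds screened at 25 uM in duplicate, then concentration series for actives; activity as signal loss relative to DMSO.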

In assay [5] the target is Tyrosine-protein phosphatase non-receptor type 12 (Homo sapiens) (UniProt Q05209). The assay is described as follows: NVS_ENZ_hPTPN12: NovaScreen (NVS) Enzymatic Assay for human Protein Tyrosine Phosphatase Non-receptor Type 12 (PTPN12) (AID 2283204). The essentials: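 Single-concentration duplicates (25 uM) preceded singleton concentration-response up to 50 uM for chemicals passing threshold. Cell-free recombinant PTPN12 activity was read 1.33 h after dosing via fluorescence after mobility-shift separation; loss of signal versus DMSO.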
Chain of Tyrosine-protein phosphatase non-receptor type 12 (Homo sapiens) (Q05209 whole entry, looked up): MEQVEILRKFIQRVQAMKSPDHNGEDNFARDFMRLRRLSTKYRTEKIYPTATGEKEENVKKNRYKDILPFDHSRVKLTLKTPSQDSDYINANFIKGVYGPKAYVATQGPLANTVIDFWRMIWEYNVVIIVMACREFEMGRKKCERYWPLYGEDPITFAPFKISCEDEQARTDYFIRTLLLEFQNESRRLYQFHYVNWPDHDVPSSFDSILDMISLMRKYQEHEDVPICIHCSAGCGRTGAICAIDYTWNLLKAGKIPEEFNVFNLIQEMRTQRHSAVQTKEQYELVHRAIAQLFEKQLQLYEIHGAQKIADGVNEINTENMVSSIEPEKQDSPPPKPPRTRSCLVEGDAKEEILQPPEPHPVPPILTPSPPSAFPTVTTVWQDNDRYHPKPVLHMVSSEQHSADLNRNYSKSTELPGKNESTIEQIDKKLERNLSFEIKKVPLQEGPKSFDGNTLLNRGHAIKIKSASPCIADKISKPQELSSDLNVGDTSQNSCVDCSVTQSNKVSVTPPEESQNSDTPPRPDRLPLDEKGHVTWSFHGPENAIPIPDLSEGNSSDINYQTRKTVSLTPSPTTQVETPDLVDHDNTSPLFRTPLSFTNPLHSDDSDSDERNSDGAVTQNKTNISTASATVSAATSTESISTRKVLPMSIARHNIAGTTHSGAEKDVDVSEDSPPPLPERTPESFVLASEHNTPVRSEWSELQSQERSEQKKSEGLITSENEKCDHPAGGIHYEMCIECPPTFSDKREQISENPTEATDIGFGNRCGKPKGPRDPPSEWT

Assay [6] concerns the target human Protein Tyrosine Phosphatase Non-receptor Type 9 (PTPN9), PTPN9 (gene 5780) (UniProt P43378). The assay is described as follows: NVS_ENZ_hPTPN9: NovaScreen (NVS) Enzymatic Assay for human Protein Tyrosine Phosphatase Non-receptor Type 9 (PTPN9) (AID 2283209). A digest of the protocol:
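Sf9-expressed enzyme in a cell-free assay, fluorescence read 1.33 h after dosing with mobility-shift separation of substrate and product. Tested at 25 uM in duplicate, then up to 50 uM; signal loss versus DMSO.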

Assay [7] has as its target human Protein Tyrosine Phosphatase Receptor Type F (PTPRF), PTPRF (gene 5792) (UniProt P10586). The assay is described as follows: NVS_ENZ_hPTPRF: NovaScreen (NVS) Enzymatic Assay for human Protein Tyrosine Phosphatase Receptor Type F (PTPRF) (AID 2283213). A digest of the protocol: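 Cell-free fluorescence enzyme assay with recombinant protein and substrate; product separated by electrophoretic mobility shift. Read 1 h after dosing, single 25 uM duplicate screen, then concentration-response up to 50 uM; loss of signal vs DMSO.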

For assay [8], the target named is human Raf-1 Proto-Oncogene, serine/threonine Kinase (RAF1), RAF1 (gene 5894) (UniProt P04049). The assay is described as follows: NVS_ENZ_hRAF1: NovaScreen (NVS) Enzymatic Assay for human Raf-1 Proto-Oncogene, serine/threonine Kinase (RAF1) (AID 2283216). A digest of the protocol:
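Single-point screening at 25 uM (duplicate), followed by singleton concentration-response to 50 uM maximum for chemicals exceeding threshold. Enzyme activity from fluorescent substrate-product mobility-shift separation after 1 h, relative to DMSO.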

For assay [9], the target named is human Rho Associated Coiled-coil Containing Protein Kinase 1 (ROCK1), ROCK1 (gene 6093) (UniProt Q13464). The assay is described as follows: NVS_ENZ_hROCK1: NovaScreen (NVS) Enzymatic Assay for human Rho Associated Coiled-coil Containing Protein Kinase 1 (ROCK1) (AID 2283214). A digest of the protocol:
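Compounds first run in duplicate at 25 uM against recombinant human ROCK1, then followed in concentration series. Kinase activity was read 1 h post-dosing by fluorescence with mobility-shift separation, as signal loss relative to DMSO.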

Assay [10] concerns the target human Protein Tyrosine Phosphatase Non-receptor Type 4 (PTPN4), PTPN4 (gene 5775) (UniProt P29074). The assay is described as follows: NVS_ENZ_hPTPN4: NovaScreen (NVS) Enzymatic Assay for human Protein Tyrosine Phosphatase Non-receptor Type 4 (PTPN4) (AID 2283208). On the procedure:
NVS_ENZ_hPTPN4 is a biochemical, single-readout assay that uses extracted gene-proteins from SF9 in a cell-free assay. Measurements were taken 1.33 hours after chemical dosing in a 384-well plate.NVS_ENZ_hPTPN4 is one of one assay component(s) measured or calculated from the NVS_ENZ_hPTPN4 assay. It is designed to make measurements of enzyme activity, a form of enzyme reporter, as detected with fluorescence intensity signals by Fluorescence and electrophoretic mobility shift technology.Data from the assay component NVS_ENZ_hPTPN4 was analyzed into 1 assay endpoint. This assay endpoint, NVS_ENZ_hPTPN4, was analyzed in the positive analysis fitting direction relative to DMSO as the negative control and baseline of activity. Using a type of enzyme reporter, loss-of-signal activity can be used to understand changes in the enzymatic activity as they relate to the gene PTPN4. Furthermore, this assay endpoint can be referred to as a primary readout, because this assay has produced multiple assay endpoints where this one serves a enzymatic activity function. To generalize the intended target to other relatable targets, this assay endpoint is annotated to the phosphatase intended target family, where the subfamily is non-receptor tyrosine phosphatase. […]

Chain of human Raf-1 Proto-Oncogene, serine/threonine Kinase (RAF1), RAF1 (gene 5894) (P04049 whole entry, looked up): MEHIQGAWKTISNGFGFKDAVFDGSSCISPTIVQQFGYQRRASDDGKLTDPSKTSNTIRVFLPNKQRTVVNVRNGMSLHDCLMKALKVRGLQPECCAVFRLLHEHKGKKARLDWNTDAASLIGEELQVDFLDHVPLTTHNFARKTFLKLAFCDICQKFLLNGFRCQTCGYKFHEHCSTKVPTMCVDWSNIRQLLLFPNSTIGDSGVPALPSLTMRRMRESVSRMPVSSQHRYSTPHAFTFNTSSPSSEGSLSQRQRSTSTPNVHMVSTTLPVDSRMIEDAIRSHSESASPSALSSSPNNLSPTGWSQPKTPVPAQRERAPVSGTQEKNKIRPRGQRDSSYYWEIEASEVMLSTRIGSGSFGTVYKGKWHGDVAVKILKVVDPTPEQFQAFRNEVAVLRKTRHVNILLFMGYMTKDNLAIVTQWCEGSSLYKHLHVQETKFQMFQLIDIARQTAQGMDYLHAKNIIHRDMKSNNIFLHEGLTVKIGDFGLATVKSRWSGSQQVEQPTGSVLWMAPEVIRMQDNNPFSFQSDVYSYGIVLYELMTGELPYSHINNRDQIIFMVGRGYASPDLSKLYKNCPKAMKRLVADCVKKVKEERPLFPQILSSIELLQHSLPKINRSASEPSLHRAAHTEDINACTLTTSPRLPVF
Chain of human Protein Tyrosine Phosphatase Receptor Type M (PTPRM), PTPRM (gene 5797) (P28827 whole entry, looked up): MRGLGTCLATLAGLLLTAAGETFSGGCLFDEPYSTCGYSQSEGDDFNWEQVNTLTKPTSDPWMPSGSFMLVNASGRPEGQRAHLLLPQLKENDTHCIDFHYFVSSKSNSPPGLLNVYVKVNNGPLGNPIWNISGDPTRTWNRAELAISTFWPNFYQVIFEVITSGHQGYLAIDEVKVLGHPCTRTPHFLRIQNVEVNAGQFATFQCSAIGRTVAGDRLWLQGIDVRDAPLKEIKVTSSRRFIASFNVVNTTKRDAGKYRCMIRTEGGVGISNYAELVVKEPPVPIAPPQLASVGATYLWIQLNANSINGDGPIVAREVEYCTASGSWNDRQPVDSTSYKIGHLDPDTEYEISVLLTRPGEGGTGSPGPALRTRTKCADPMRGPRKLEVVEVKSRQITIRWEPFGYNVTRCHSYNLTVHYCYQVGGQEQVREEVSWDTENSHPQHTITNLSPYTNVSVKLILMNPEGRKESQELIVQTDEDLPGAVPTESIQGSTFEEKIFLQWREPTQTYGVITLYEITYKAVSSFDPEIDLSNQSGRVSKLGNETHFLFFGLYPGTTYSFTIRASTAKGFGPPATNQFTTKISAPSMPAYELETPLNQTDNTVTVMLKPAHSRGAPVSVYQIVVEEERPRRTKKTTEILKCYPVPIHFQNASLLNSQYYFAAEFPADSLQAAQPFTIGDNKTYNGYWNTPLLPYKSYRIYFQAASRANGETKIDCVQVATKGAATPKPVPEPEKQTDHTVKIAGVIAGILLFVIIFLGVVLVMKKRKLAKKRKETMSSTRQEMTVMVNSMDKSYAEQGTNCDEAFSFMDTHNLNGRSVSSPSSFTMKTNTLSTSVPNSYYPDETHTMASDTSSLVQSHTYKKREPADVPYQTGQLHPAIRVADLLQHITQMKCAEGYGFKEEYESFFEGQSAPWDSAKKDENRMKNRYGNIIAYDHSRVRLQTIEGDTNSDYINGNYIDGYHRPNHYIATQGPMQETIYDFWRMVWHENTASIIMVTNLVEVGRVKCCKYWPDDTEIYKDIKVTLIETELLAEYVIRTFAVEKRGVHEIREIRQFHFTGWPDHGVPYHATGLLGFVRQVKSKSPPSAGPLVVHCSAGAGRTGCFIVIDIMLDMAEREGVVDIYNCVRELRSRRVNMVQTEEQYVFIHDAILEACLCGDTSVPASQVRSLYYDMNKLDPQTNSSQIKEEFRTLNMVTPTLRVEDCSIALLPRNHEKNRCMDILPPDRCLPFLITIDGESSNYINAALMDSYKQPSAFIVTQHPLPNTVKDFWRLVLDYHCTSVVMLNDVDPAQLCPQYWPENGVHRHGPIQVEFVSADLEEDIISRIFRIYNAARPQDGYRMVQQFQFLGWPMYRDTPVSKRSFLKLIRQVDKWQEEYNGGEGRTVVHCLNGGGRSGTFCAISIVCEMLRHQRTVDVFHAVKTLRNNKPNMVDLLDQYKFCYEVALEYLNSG
Chain of human Protein Tyrosine Phosphatase Non-receptor Type 9 (PTPN9), PTPN9 (gene 5780) (P43378 whole entry, looked up): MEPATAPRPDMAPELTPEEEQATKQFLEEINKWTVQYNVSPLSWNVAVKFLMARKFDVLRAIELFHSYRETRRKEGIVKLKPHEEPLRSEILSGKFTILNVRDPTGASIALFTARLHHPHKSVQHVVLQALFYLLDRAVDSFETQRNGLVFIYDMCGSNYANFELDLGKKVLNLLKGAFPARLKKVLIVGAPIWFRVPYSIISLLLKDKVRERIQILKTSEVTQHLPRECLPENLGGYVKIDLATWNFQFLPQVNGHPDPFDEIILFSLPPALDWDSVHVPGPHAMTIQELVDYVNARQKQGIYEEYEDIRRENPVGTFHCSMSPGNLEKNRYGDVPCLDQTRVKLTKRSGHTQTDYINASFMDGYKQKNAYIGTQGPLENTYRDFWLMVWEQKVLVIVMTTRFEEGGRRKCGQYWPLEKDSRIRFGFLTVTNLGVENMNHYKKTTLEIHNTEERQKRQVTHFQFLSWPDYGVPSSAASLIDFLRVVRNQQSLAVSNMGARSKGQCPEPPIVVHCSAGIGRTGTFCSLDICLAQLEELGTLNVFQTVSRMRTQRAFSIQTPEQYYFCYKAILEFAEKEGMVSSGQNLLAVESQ
Chain of human Protein Tyrosine Phosphatase Non-receptor Type 6 (PTPN6), PTPN6 (gene 5777) (P29350 whole entry, looked up): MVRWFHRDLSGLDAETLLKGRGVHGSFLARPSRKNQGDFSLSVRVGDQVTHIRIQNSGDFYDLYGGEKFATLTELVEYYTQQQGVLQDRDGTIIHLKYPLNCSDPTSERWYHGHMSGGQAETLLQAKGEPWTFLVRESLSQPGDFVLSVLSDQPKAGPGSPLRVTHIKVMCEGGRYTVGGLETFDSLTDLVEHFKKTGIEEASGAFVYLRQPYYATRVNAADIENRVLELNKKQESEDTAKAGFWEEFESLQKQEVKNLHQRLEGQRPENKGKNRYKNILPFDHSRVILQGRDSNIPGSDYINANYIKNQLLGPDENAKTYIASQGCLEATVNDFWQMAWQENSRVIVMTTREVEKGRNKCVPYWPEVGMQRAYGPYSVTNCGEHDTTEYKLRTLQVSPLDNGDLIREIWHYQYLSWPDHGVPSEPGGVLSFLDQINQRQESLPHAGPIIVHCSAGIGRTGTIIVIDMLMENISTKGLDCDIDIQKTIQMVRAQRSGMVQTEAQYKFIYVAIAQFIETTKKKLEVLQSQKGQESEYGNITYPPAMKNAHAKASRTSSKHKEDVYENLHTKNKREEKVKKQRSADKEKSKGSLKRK

On to `O=C1CCCO1`, for which the outcome in assay [1] and in assay [2] was inactive.

On to `c1ccc2c(c1)oc1ccccc12`, for which the molecule was called inactive in [3], in assay [2] and in [4].

For `CCN(CC)N=O`, the molecule was classed as inactive in [5], in assay [6], in assay [7], in assay [4] and in assay [8].

With `CCC12COCN1COC2`, the molecule was called inactive in assay [9].

Take `CC(C)(C)OOC(=O)c1ccccc1`: the result in assay [2] was inactive.

Take `CCCSC(=O)N(CCC)CCC`: the result in [4] was inactive.

Consider `N#CC(Br)Br`, for which the molecule was called inactive in [8].

Turning to `O=C(Oc1ccc(Br)cc1)N1CCN2CCC1CC2`, the result in assay [4] was inactive.

With `C[N+](C)(C)CC1CO1` (stereo not drawn), the result in assay [2] was inactive.

Regarding `Cn1cc(-c2ccccc2)c(=O)c(-c2cccc(C(F)(F)F)c2)c1`, the AC50 in assay [3] is 0.115 µM (active).

Turning to `CCC(C)c1ccc(O)cc1` (stereo not drawn), the outcome in assay [2] was inactive.

For `CCCCCOC(=O)c1ccccc1C(=O)OCCCCC`, in assay [6], the call was inactive.

With `CCCCCCCCOC(=O)c1ccc(C(=O)OCCCCCCCC)c(C(=O)OCCCCCCCC)c1`, the outcome in assay [9] was inactive.

Take `CC(C)(C)OOC(C)(C)CCC(C)(C)OOC(C)(C)C`: the AC50 in assay [2] is 39 µM (active).

With `CO[C@@H]1[C@H](OC(=O)NC(=O)CCl)CC[C@]2(CO2)[C@H]1[C@@]1(C)O[C@@H]1CC=C(C)C`, the molecule was called inactive in [5].

As for `CC(C)(OOC(C)(C)c1ccccc1)c1ccccc1`, in assay [2], the molecule was classed as inactive.

As for `CCN(CC)CCO`, the result in assay [6] was inactive.

For `CS(=O)(=O)NC(=O)c1cc(Oc2ccc(C(F)(F)F)cc2Cl)ccc1[N+](=O)[O-]`, in assay [9], the molecule was called inactive.

As for `Oc1ccc2ccc3cccc4ccc1c2c34`, the AC50 in assay [5] is 1.22 µM (active); in assay [6], 1.44 µM (active); in assay [7], 16.5 µM (active).

For the molecule `O=P(OCCCl)(OCCCl)OCCCl`, the call in assay [2] was inactive.

Turning to `O=Cc1ccco1`, the AC50 in assay [1] was 0.13 µM (active).

For the molecule `c1ccc(C2CO2)cc1` (stereo not drawn), the outcome in assay [2] was inactive.

As for `OCCCBr`, the AC50 in assay [5] is 25 µM (active); in assay [4], 13 µM (active). In addition, in assay [2], the outcome was inactive.

For the molecule `ClC1=C(Cl)[C@]2(Cl)[C@H]3[C@H]([C@@H]4C=C[C@H]3C4)[C@@]1(Cl)C2(Cl)Cl`, in assay [6], the call was inactive.

On to `Clc1ccc(C(c2ccc(Cl)cc2)C(Cl)(Cl)Cl)cc1`, for which the call in [3], in assay [6] and in assay [2] was inactive.

Turning to `O=C(O)C1C2CCC(O2)C1C(=O)O` (stereo not drawn), the outcome in assay [4] was inactive.

Consider `ClC1=C(Cl)C2(Cl)C3C(Cl)C=CC3C1(Cl)C2(Cl)Cl` (stereo not drawn), for which the call in [9] was inactive.

Turning to `CN(C)[C@@H]1C(=O)C(C(N)=O)=C(O)[C@@]2(O)C(=O)C3=C(O)c4c(O)cccc4[C@@](C)(O)[C@H]3C[C@@H]12`, the AC50 in assay [2] is 25 µM (active).

As to `O=[N+]([O-])c1ccc(Oc2ccc(Cl)cc2Cl)cc1`, the molecule was called inactive in [2].

`CN(C)c1ccc(C(=O)c2ccc(N(C)C)cc2)cc1`: the AC50 in [6] is 41.7 µM (active).

For the molecule `Clc1ccc(C(c2ccc(Cl)cc2)C(Cl)Cl)cc1`, the result in assay [2] was inactive.

For `Nc1ccc(Oc2ccc(N)cc2)cc1`, in assay [6], the result was inactive. The AC50 in [2] was 17 µM (active).

As to `CCNS(=O)(=O)C(F)(F)C(F)(F)C(F)(F)C(F)(F)C(F)(F)C(F)(F)C(F)(F)C(F)(F)F`, the call in assay [1], in [3], in [10], in assay [6] and in [4] was inactive.

For `CCCCCCCCCCCCCN1CC(C)OC(C)C1` (stereo not drawn), in assay [9], the molecule was classed as inactive.

Consider `C[C@]12C=CC3=C4CCC(=O)C=C4CC[C@H]3[C@@H]1CC[C@@H]2O`, for which, in assay [8], the outcome was inactive.

As usually defined, the AC50 is the concentration giving half of the maximal activity seen.
